CF NFkB inh: cystic fibrosis NF-kB activation inhibition; inhibition, % at 5 µM; actives 0.86% (n = 360,000); KKLEB NF-kB-GFP reporter, PAF-induced, GFP fluorescence overnight;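 active means at least 50% inhibition at 5 µM, scaled per plate between neutral and stimulator controls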;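 further: PAF is a Pseudomonas aeruginosa culture filtrate used as stimulus; plate controls were PAF-stimulated DMSO wells for no effect and unstimulated DMSO wells for full effect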
iPSC survival up: increases survival of single human iPS cells; hiPSC single-cell survival, ATPlite luminescence; 100% = ROCK inhibitor wells, 0% = DMSO; actives 0.044% (n = 360,000); survival enhancement, % at 20 µM; in the data active means survival enhancement above about 18%;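 further: cells exposed to compounds for 16 hours before the ATP read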
HIF-2a inh: inhibitors of HIF-2a; 786-0 RCC cells HIF-2a reporter, luciferase luminescence, overnight; inhibition, % at 18.8 µM; actives 0.72% (n = 360,000); AID 624352;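 active means inhibition of the luminescence signal of 40% or more relative to plate controls, in a single-dose primary screen at 18.75 µM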
PPC-1+TRAIL kill: compounds killing PPC-1 cancer cells with TRAIL present (potentiator screen, no TRAIL-free arm); PPC-1 cells + TRAIL, ATPLite viability luminescence; actives 0.41% (n = 220,000); cell killing (% activity), % at 4 µM or 5 µM;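 active means cell killing above 50% in the first pass at 4 µM, then a duplicate retest at 5 µM averaging 50% or more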;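 further: plate controls were cells with TRAIL plus DMSO for no effect and medium-only wells lacking cells for full effect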
TRAIL sens C8: sensitizes caspase-8 expressing cells to TRAIL | NB7+C8 cells + TRAIL, ATPlite viability luminescence | inhibition (viability loss, TRAIL sensitization), % at 10 µM | actives 1% (n = 360,000);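 active means compounds causing at least 50% loss of cell viability in the single-dose screen, relative to plate controls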
KKLEB tox: CF airway cell cytotoxicity counter-screen; activity change (cytotoxicity), % at 5 µM; actives 0.36% (n = 360,000); KKLEB CF airway cells viability, ATPlite luminescence, overnight; hits give low values; cells stimulated with P. aeruginosa culture filtrate;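 active means corrected activity change at or below -50% at 5 µM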
Mdm2-MdmX confirm: confirmation of inhibitors of human Mdm2/MdmX interaction, set 2. inhibition, % at 8 µM. shares compounds with HIF-2a inh. actives 99% (n = 740). SaOS-2 split-luciferase Mdm2/MdmX complementation, luminescence;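 active means mean inhibition of the luminescence signal across two replicates at or above 26 percent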
Target sequence (O15151 whole entry, looked up): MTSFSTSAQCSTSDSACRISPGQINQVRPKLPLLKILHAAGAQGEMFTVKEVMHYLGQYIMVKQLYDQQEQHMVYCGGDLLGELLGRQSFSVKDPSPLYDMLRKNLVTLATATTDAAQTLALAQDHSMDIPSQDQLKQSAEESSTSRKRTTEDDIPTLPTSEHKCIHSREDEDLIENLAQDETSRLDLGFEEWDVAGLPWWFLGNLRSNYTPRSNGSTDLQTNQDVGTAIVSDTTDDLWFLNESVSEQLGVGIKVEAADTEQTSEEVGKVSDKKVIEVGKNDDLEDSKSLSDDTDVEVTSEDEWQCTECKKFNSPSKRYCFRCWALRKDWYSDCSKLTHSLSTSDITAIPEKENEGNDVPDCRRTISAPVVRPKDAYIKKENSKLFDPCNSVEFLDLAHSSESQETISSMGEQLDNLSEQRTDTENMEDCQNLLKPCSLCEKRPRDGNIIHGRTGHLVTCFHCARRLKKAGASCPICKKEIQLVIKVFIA
Target sequence (Q00987 whole entry, looked up): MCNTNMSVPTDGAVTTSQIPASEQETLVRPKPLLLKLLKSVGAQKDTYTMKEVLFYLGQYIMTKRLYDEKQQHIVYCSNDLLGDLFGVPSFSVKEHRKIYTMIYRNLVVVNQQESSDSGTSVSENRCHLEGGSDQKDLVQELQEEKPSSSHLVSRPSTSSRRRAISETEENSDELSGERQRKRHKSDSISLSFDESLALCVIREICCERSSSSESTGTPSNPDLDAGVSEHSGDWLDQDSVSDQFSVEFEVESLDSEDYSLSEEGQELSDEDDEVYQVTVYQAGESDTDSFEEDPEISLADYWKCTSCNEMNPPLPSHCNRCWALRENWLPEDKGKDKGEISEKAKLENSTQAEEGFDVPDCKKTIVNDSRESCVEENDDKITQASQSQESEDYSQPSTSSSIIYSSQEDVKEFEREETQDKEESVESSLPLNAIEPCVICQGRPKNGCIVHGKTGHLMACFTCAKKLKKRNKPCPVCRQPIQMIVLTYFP
HIF-2a conf: confirmation of HIF-2a inhibitors. shares compounds with HIF-2a inh. 786-0 RCC cells, HIF-2a luciferase reporter luminescence, overnight. inhibition, % at 18.8 µM. actives 56% (n = 1,800). AID 651580;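 active means mean inhibition across four replicates of at least 40 percent at the single tested concentration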
HIF-1a counter: HIF-1a inhibition counter-screen for HIF-2a hits; shares compounds with HIF-2a inh; MiaPaCa-2 HIF-1a luciferase reporter, desferoxamine, overnight; inhibition, % at 18.8 µM; actives 72% (n = 1,800); AID 651589;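 active means mean inhibition of the reporter signal across four replicates at the single tested dose of 50% or more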
* marks the source's active call; other numbers are inactive results; x = no result given. A selection: hits, their analogues and other compounds. The true share with any hit is near 2.2%.

SMILES	CF NFkB inh	iPSC survival up	HIF-2a inh	PPC-1+TRAIL kill	TRAIL sens C8	KKLEB tox	HIF-2a conf	HIF-1a counter	others
CCOC(=O)c1c(-c2ccc(C)cc2)csc1NC(=O)c1cccc(N2C(=O)CCC2=O)c1	21.1	-0.6	14.9	-2.8	4.4	-11.8	x	x
S=c1[nH]nc(-c2ccco2)n1-c1ccc(Br)cc1	-5.8	1.6	7.4	x	2.2	5.2	x	x
N#Cc1ccccc1NC(=O)c1ccc2c(Cl)c3c(nc2c1)CCCC3	10.2	-1.2	-341.8	36.7	20.2	-40.5	x	x
C#CC[N+](C)(C)CCCCCCCCCCCC	46.4	-0.8	38.7	44.0	32.7	-43.1	x	x
Cc1ccccc1CNC(=O)C1CCCN(c2nnc(C)c3c(C)n(-c4ccccc4)nc23)C1 (configuration not stated)	-6.9	0.1	24.7	x	1.4	-6.4	x	x
COc1cc(C(C)=O)ccc1OCC(O)CNCC(O)c1ccccc1 (configuration not stated)	7.0	0.0	7.2	x	-13.0	2.5	x	x
COc1ccc(/C=N/NC(=O)c2cc(C34CC5CC(CC(C5)C3)C4)[nH]n2)cc1O	4.8	-1.3	55.0*	-7.6	2.2	0.3	-0.4	31.9
Cc1nc2cc(-c3cccc(F)c3)nn2c(C)c1CCC(=O)N1CCN(c2ccccn2)CC1	-11.8	0.2	72.0*	-19.6	8.3	7.0	81.0*	59.2*
CCOC(=O)/C=C/C(=O)OCC(=O)Nc1cccc(Cl)c1Cl	-4.4	0.2	2.0	12.6	-2.2	5.7	x	x
CCOC(=O)CC(=O)CSc1ncnc2c1nnn2-c1ccccc1	-9.2	0.1	-16.9	x	-2.0	12.5	x	x
COCCOc1ccc(C(F)(F)F)cc1NC(=O)CN1C(=O)NC(C)(c2ccc3c(c2)OCO3)C1=O (configuration not stated)	-45.8	-0.5	10.6	x	0.9	-5.9	x	x
COc1ccc(NC(=O)CSc2nncc3ccccc23)cc1	23.5	0.2	-0.4	14.9	-6.7	1.6	x	x
CCOc1ccccc1CNC(=O)C1CCN(c2nnc(C)c3c(C)n(-c4ccc(C)cc4)nc23)CC1	-47.6	0.0	70.5*	x	70.6*	-21.0	51.4*	97.8*
COc1ccccc1-c1cc(C(F)(F)F)nc(S(=O)(=O)CCCC(=O)N2CCOCC2)n1	89.5*	-3.5	83.0*	7.1	-8.4	-78.9*	47.7*	104.0*
CCOc1cc(C=C(C(=O)OC)C(=O)OC)ccc1OCc1ccc([N+](=O)[O-])cc1	30.8	-4.2	92.1*	14.8	29.3	-2.3	98.3*	107.3*
O=c1c2ccccc2cnn1CCOc1ccccc1	-27.1	-2.3	53.8*	43.0	37.9	3.1	64.3*	70.5*
NS(=O)(=O)c1ccc(Sc2nc3ccccc3s2)c([N+](=O)[O-])c1	82.5*	-0.7	15.8	13.6	1.3	-52.6*	x	x	Mdm2-MdmX confirm=97.0*
Nc1nc(/C=C/c2ccc(F)cc2)nc(-c2ccccc2O)n1	-5.0	-0.8	-11.6	8.3	6.9	7.7	x	x
CCCOC(=O)C1=C(C)N(C)C(=O)NC1c1cc2c(cc1Br)OCO2 (configuration not stated)	14.1	-0.2	11.3	x	0.1	-4.9	x	x
Cc1nc(N2CCOCC2)nc(N2CCCCC2C)c1[N+](=O)[O-] (configuration not stated)	33.2	0.0	27.1	3.1	-12.8	-23.4	x	x
O=C(Cn1ncc(Cl)c(Cl)c1=O)N1CCN(Cc2ccccc2)CC1	88.2*	-2.4	96.0*	18.8	-8.5	-67.8*	60.7*	106.2*
COC(=O)Cn1ccc(-c2ccc(Cl)cc2)c(C#N)c1=O	6.3	-0.7	57.4*	12.9	0.9	-2.2	4.4	1.6
CN(C)Cc1c[nH]c2nc[nH]c(=O)c12	-26.0	0.0	11.1	x	-14.8	9.3	x	x
COc1ccccc1-c1cc(C(=O)N2CCN(S(=O)(=O)c3ccc(C)cc3)CC2)[nH]n1	-27.5	-0.5	-6.7	x	4.1	3.5	x	x
CCOc1ccc(OCc2ccc(C(=O)O)o2)cc1	7.8	-4.4	41.7*	-20.1	3.9	-4.9	27.4	-21.9
